Experimental data from the supplement of paper PMC10849652.
Targets with a hit are over-represented here; the source holds about 8,800 in all. About 0.5% of all pairs of compound and target were hits. A number with no mark means an inactive call.

Key:
Test in all cases: log2 fold change, soluble protein after heating vs DMSO (PISA); higher = thermal stabilisation; K562 lysate, 10 uM; active = over 0.2 and 3.5 SD of the protein, either way, in both replicates (recomputed)
ibrutinib = compound: C=CC(=O)N1CCC[C@@H](n2nc(-c3ccc(Oc4ccccc4)cc3)c3c(N)ncnc32)C1 [ibrutinib]
Method in brief: (§1)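 Thermal stability, expressed as log-two fold change relative to solvent controls, is given from duplicates. Crude K562 extract in PBS pH 7.4 with 1 mM MgCl2, at 1 mg/mL protein, was treated with 10 μM compound for 30 min and heated in aliquots for 3 min across 48°C-58°C. After pooling, adjustment to 0.5% NP-40 at 4°C and centrifugation at 21,000xg for 90 min, supernatant protein was measured by TMTpro 16plex LC-MS/MS with channel sums equalised.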

[1] = compound: CC(=O)c1cnc2ccc(-c3cc(Cl)c(O)c(Cl)c3)nc2c1N[C@H]1CC[C@H](CN(C)C)CC1
Method in brief: as §1

ralimetinib = compound: CC(C)(C)Cn1c(N)nc2ccc(-c3[nH]c(C(C)(C)C)nc3-c3ccc(F)cc3)nc21 [ralimetinib]
Method in brief: as §1

[2] = compound: CC(C)(O)CC(=O)NCCn1ccc2ncnc(Nc3ccc(Oc4cccc(C(F)(F)F)c4)c(Cl)c3)c21
Method in brief: as §1

[3] = compound: CC(C)C1=C2N=C(C=C(N2N=C1)NCC3=CC=CC=C3)NCCCCCCN
Method in brief: as §1

[4] = compound: CC1=C(C(CC(=O)N1)C2=CC=C(C=C2)C(F)(F)F)C(=O)NC3=C(C=C4C(=C3)C=NN4)F
Method in brief: as §1

[5] = compound: CC1=C(C2=C(C=C1)C(=O)C3=CC=CC=C3N2CCCN)C
Method in brief: as §1

[6] = compound: CC1=C(C=C(C=C1)NC(=O)C2=CC(=CC=C2)C(C)(C)C#N)NC3=CC4=C(C=C3)N=CN(C4=O)C
Method in brief: as §1

[7] = compound: CC1=C(C=C(C=C1)NC(=O)C2=CC(=CC=C2)N(C)C)NC(=O)C3=CC=C(C=C3)O
Method in brief: as §1

[8] = compound: CC1=CC=C(C=C1)SC2=C3C=C(SC3=CN=C2)C(=O)N
Method in brief: as §1

Sequence of UniProt Q9NQ29 (Q9NQ29 whole entry, looked up): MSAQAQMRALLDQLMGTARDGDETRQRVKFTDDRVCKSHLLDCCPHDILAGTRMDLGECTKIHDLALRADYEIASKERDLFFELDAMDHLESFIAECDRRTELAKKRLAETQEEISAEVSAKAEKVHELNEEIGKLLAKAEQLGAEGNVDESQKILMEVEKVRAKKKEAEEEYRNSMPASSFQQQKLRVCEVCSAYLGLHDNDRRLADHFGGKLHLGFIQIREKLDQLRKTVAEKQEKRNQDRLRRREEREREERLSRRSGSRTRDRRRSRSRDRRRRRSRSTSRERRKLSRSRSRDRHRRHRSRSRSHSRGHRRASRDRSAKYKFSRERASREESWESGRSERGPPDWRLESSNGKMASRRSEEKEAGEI
Sequence of UniProt Q9Y4K4 (Q9Y4K4 whole entry, looked up): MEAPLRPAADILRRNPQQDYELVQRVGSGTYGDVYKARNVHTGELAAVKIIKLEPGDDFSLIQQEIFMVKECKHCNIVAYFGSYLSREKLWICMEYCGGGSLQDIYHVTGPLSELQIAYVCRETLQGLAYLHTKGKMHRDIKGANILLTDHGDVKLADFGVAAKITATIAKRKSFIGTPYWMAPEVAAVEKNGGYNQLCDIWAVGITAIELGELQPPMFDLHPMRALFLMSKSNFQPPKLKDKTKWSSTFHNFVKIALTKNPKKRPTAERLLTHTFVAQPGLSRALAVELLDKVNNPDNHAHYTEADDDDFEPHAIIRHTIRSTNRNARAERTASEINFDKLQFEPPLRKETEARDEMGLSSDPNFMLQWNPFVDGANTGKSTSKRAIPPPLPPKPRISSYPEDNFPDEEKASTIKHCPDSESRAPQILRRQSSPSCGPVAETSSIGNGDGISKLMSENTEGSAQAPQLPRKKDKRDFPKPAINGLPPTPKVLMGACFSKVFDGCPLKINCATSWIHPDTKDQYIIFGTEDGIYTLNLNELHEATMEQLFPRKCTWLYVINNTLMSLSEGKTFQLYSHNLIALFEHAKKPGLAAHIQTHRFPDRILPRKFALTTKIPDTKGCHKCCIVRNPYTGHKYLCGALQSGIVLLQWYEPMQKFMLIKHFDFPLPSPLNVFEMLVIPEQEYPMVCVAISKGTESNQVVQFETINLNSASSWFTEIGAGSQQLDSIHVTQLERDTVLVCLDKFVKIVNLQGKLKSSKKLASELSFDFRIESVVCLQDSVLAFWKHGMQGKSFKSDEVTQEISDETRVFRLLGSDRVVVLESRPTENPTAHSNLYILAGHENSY
Sequence of UniProt Q9UFC0 (Q9UFC0 whole entry, looked up): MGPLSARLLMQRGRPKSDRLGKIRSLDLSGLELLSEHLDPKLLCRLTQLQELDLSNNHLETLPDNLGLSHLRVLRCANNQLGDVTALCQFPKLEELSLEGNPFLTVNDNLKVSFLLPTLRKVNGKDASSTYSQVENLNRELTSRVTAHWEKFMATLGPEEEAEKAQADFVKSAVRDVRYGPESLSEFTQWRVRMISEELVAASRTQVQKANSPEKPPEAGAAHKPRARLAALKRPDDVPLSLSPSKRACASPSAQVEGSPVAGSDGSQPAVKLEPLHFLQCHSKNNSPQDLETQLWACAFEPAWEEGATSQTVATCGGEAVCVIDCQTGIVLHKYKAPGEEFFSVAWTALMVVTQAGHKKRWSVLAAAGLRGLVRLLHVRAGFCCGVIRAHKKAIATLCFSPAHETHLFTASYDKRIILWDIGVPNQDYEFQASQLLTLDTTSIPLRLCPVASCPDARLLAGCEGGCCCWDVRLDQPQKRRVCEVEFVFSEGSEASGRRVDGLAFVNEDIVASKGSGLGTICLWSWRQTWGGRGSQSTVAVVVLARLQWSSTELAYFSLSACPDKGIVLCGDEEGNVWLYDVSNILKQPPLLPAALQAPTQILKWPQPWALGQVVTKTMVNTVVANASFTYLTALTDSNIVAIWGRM
Sequence of UniProt Q8WVR3 (Q8WVR3 whole entry, looked up): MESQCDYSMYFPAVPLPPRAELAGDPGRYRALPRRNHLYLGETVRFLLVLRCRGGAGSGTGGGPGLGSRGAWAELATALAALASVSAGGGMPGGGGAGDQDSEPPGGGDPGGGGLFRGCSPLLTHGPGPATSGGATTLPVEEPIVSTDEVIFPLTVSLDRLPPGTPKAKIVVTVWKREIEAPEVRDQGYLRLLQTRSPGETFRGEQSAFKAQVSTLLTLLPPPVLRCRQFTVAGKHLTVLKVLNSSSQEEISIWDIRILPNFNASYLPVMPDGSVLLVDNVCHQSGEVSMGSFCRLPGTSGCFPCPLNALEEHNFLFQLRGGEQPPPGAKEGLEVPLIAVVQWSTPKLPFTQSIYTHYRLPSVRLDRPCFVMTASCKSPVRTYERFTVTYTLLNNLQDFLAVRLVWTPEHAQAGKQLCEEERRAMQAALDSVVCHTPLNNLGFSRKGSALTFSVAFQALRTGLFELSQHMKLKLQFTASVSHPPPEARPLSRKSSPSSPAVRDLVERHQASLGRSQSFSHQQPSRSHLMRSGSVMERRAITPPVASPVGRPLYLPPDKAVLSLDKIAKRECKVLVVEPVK
Sequence of UniProt Q9GZY8 (Q9GZY8 whole entry, looked up): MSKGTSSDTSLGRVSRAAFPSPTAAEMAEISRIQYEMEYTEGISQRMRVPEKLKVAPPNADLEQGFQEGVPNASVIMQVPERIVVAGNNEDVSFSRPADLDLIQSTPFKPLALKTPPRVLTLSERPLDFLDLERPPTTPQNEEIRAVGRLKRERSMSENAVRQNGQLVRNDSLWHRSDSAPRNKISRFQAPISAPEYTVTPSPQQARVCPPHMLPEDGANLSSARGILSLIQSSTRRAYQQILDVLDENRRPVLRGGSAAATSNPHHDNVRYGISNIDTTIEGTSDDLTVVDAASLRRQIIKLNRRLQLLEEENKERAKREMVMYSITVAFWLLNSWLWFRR
Sequence of UniProt Q9NS87 (Q9NS87 whole entry, looked up): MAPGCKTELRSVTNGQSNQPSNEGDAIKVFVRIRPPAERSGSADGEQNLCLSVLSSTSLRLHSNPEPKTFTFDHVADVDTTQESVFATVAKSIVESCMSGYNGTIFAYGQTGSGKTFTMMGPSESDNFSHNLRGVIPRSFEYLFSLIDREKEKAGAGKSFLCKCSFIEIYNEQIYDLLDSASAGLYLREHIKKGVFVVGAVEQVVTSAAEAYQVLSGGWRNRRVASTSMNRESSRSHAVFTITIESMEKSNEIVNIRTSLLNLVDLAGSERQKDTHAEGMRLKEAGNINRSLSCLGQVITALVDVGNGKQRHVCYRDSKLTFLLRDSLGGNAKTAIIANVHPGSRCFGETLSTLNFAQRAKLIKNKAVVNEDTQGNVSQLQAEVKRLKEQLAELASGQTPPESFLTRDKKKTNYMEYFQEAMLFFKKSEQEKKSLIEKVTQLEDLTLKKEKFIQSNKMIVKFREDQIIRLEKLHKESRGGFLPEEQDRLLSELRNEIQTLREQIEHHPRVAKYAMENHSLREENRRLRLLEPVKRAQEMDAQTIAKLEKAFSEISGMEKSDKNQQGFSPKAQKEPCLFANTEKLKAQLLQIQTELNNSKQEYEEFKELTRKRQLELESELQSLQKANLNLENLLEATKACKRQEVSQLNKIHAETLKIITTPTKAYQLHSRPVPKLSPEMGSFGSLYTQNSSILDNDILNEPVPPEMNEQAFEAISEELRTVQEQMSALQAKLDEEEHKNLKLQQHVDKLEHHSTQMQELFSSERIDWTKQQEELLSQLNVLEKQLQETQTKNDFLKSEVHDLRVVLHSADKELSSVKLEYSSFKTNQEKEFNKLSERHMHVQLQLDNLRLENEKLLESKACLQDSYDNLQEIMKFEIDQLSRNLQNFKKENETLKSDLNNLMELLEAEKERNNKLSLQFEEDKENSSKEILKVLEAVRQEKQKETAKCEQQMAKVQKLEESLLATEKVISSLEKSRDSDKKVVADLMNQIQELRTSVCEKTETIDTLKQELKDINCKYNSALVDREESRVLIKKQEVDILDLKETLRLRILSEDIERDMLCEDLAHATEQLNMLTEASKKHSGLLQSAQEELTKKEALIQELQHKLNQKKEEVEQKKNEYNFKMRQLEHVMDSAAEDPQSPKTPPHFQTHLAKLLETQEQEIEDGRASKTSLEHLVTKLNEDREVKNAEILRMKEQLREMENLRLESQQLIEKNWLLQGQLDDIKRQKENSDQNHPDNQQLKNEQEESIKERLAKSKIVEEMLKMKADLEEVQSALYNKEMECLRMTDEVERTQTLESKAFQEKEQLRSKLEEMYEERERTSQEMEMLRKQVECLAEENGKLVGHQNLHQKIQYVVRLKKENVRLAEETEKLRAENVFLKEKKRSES
Sequence of UniProt Q9H9A6 (Q9H9A6 whole entry, looked up): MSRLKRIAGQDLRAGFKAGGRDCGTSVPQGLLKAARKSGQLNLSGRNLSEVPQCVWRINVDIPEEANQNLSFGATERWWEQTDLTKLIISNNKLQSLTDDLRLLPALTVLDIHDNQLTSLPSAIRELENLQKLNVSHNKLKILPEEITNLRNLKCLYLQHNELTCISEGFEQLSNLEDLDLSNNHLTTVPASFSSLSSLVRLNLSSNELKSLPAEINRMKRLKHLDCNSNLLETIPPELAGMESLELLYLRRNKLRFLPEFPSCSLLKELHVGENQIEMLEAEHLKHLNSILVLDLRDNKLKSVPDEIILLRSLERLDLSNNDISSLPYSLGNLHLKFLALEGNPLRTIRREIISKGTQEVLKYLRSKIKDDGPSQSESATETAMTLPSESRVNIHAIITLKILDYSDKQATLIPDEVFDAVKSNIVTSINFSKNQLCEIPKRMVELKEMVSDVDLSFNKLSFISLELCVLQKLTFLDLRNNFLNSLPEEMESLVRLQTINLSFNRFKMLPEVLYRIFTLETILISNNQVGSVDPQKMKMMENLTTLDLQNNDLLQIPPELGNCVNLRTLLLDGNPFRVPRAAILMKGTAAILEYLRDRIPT
Sequence of UniProt Q9UI95 (Q9UI95 whole entry, looked up): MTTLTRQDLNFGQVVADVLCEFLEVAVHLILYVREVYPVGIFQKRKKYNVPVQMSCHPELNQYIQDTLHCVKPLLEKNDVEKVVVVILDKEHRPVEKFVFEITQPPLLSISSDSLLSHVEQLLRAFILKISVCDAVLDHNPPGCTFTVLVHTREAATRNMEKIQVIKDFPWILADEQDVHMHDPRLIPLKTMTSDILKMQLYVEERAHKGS

Row | Target | log2 fold change (ibrutinib) | log2 fold change [1] | log2 fold change (ralimetinib) | log2 fold change [2] | log2 fold change [3] | log2 fold change [4] | log2 fold change [5] | log2 fold change [6] | log2 fold change [7] | log2 fold change [8]
1 | MAP2K2 (UniProt P36507) | 0.239 | 0.443 (active) | -0.052 | 0.173 | -0.007 | -0.009 | -0.033 | -0.017 | 0.013 | -0.014
2 | MRPL15 (UniProt Q9P015) | 0.003 | -0.078 | -0.024 | -0.056 | -0.01 | -0.007 | -0.133 | 0.032 | 0.009 | -0.023
3 | KIF15 (UniProt Q9NS87) | -0.017 | 0.006 | 0.008 | -0.022 | 0.01 | 0.022 | -0.027 | 0.02 | 0.036 | -0.015
4 | MFF isoform 2 (UniProt Q9GZY8) | 0.007 | -0.044 | -0.03 | -0.033 | -0.052 | 0 | 0.004 | 0.032 | 0.022 | -0.024
5 | KPNA2 (UniProt P52292) | -0.044 | -0.011 | -0.001 | -0.023 | 0.009 | -0.01 | -0.027 | -0.032 | 0.051 | 0.041
6 | MAD2L2 (UniProt Q9UI95) | -0.015 | -0.173 | 0.103 | -0.08 | -0.03 | -0.001 | -0.059 | 0.053 | -0.106 | -0.132
7 | MPP1 (UniProt Q00013) | 0.035 | 0.011 | -0.01 | -0.002 | 0.02 | -0.019 | 0.018 | 0.022 | 0.012 | -0.004
8 | MAP11 (UniProt Q8WVR3) | 0.064 | 0.072 | 0.037 | -0.008 | -0.005 | 0.105 | -0.063 | 0.014 | -0.031 | 0.078
9 | LPCAT1 (UniProt Q8NF37) | 0.175 | -0.021 | 0 | -0.142 | -0.036 | 0.066 | -0.011 | 0.003 | -0.016 | -0.019
10 | MBOAT2 (UniProt Q6ZWT7) | -0.092 | -0.039 | 0.137 | 0.047 | -0.047 | 0.034 | 0.031 | 0.008 | -0.117 | 0.096
11 | MORC2 (UniProt Q9Y6X9) | 0.065 | 0.02 | 0.054 | -0.035 | -0.039 | -0.001 | -0.026 | -0.037 | 0.072 | 0.004
12 | KSR1 (UniProt Q8IVT5) | 0.021 | -0.103 | 0.054 | 0.021 | -0.025 | -0.011 | -0.032 | 0.007 | 0.019 | -0.074
13 | MAP4K5 (UniProt Q9Y4K4) | 0.029 | 0.108 | 0.039 | 0.002 | 0.098 | -0.003 | 0.009 | 0 | 0.021 | 0.025
14 | MICB, A0A140T979 | 0.074 | 0.317 | -0.037 | -0.101 | -0.07 | -0.11 | -0.002 | 0.016 | 0.004 | -0.068
15 | MAPKAPK5 (UniProt Q8IW41) | -0.001 | -0.008 | -0.024 | -0.012 | 0 | -0.057 | -0.01 | 0.034 | 0.048 | -0.066
16 | MAP2K5 (UniProt Q13163) | 0.007 | -0.013 | 0.103 | -0.075 | -0.078 | -0.037 | -0.208 | 0.235 | 0.052 | -0.211

Row | Target | log2 fold change (ibrutinib) | log2 fold change [1] | log2 fold change (ralimetinib) | log2 fold change [2] | log2 fold change [3] | log2 fold change [4] | log2 fold change [5] | log2 fold change [6] | log2 fold change [7] | log2 fold change [8]
17 | LUC7L (UniProt Q9NQ29) | 0.007 | 0.003 | 0.008 | 0.027 | 0.056 | 0.002 | 0.007 | -0.04 | -0.01 | 0.02
18 | KIF22 (UniProt Q14807) | 0.012 | -0.02 | 0.006 | -0.27 | 0.028 | 0.016 | -0.142 | 0.143 | -0.027 | -0.117
19 | MICU1 isoform 3 (UniProt Q9BPX6) | -0.011 | -0.021 | 0.023 | 0.001 | -0.02 | 0 | 0.013 | -0.028 | 0.038 | 0.019
20 | MAPK9 (UniProt P45984) | -0.024 | 0.234 (active) | 0.366 (active) | 0.002 | -0.029 | -0.038 | -0.086 | 0.103 | -0.029 | -0.015
21 | MRPL27 (UniProt Q9P0M9) | -0.046 | -0.057 | 0.023 | -0.025 | 0.106 | 0.002 | -0.195 | -0.028 | 0.1 | 0.079
22 | LRRC40 (UniProt Q9H9A6) | 0.017 | 0.011 | 0.019 | 0.025 | -0.011 | 0.015 | 0.002 | -0.073 | 0.01 | -0.007
23 | MAP4 (UniProt E7EVA0) | 0.001 | -0.009 | -0.038 | -0.185 | 0.036 | -0.058 | 0.008 | 0.131 | 0.005 | -0.027
24 | LRCH3 (UniProt Q96II8) | -0.052 | -0.016 | -0.004 | -0.017 | 0.015 | -0.015 | -0.025 | 0.047 | 0.07 | 0.034
25 | L3HYPDH (UniProt Q96EM0) | -0.004 | 0.039 | -0.021 | -0.004 | 0.004 | -0.044 | -0.001 | 0.032 | 0.018 | -0.024
26 | MAN2B2 (UniProt Q9Y2E5) | -0.019 | -0.026 | 0.008 | 0.083 | -0.051 | 0.056 | -0.013 | -0.013 | -0.024 | 0.012
27 | KNSTRN (UniProt Q9Y448) | -0.017 | 0.018 | 0.027 | 0.081 | -0.008 | 0.022 | -0.023 | -0.032 | 0 | 0.002
28 | KIFC1 (UniProt Q9BW19) | 0.021 | -0.002 | -0.025 | 0.007 | -0.012 | -0.009 | 0.004 | 0.002 | 0.011 | 0.002
29 | MAPK3 (UniProt P27361) | 0.001 | 0.017 | -0.02 | -0.018 | -0.033 | -0.012 | -0.006 | 0.026 | -0.022 | -0.028
30 | LRWD1 (UniProt Q9UFC0) | 0.082 | -0.009 | 0.004 | 0 | 0.035 | 0.015 | -0.004 | 0 | 0.032 | 0.04
31 | MAP2K7 isoform 4 (UniProt O14733) | 1.44 (active) | 0.288 | 0.028 | 0.028 | -0.071 | -0.029 | 0.011 | -0.004 | -0.002 | 0.018
